We go through 47 molecules from PubChem BioAssay AID2685 (National Center for Advancing Translational Sciences (NCATS), 2010).

Screen size: about 320,000 compounds; about 2,100 (0.66%) were called active. Another 53% or so got no clear call; they are omitted. Calls come from the whole dose curve; as a rule, active = well fitted inhibition curve with a large enough effect in the signal ratio, with a control signal flat (not every such curve was filed as active); inconclusive = small, poorly fitted or top-dose-only effect, or effect the other way, or a change in a side signal; inactive = flat fitted curve, though single readings scatter; the % refers to the signal ratio. The entries come from a sample that favours actives as a whole.
Potency is the fitted concentration of half-maximal effect.

The test in a line: qHTS Assay for Lipid Storage Modulators in Drosophila S3 Cells.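 For cell number change: cells counted by Cell Tracker Red CMTPX staining in the red channel.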 For lipid storage change, negative = inhibition: % is set by controls: 0 for no effect and ±100 for the full control effect. As to conditions: BODIPY lipid droplet fluorescence, 18-24 h, cells fed with added oleic acid; cell number change: measured here: cell count max response; series mostly up to 46.1 µM; lipid storage change, negative = inhibition: at the top concentration. An outline of the steps:
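Drosophila S3 cells got compounds at several concentrations plus oleic acid (400 uM solution). Laser-scanning cytometry with 488 nm excitation read lipid droplets at 500-530 nm and cells at 575-640 nm. Percent activity was relative to 20 uM Triacsin C.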
On the technique in general: Quantitative high-throughput screening tests each substance at several concentrations.
For the molecule `CCOc1ccc(N(CC(=O)NCC2CCCO2)S(=O)(=O)c2ccc(OC)c(OC)c2)cc1` (centres undefined), the “lipid storage change, negative = inhibition” value was 4.7% (inactive) and the cell number change was 14.4%. As for `CS(=O)(=O)c1ccc(C(=O)NCc2ccc(F)cc2)cc1`, the “lipid storage change, negative = inhibition” value is 1.05% (inactive) and the cell number change came to 23%. `Cc1cc(C(=O)N/N=C/c2ccc(-c3cccc(Cl)c3Cl)o2)n[nH]1`: the “lipid storage change, negative = inhibition” value is 2.75% (inactive) and the cell number change is -7.33%. The corresponding values for `O=C(Nc1ccc(Cl)cc1)Nc1nnc(Cc2ccc([N+](=O)[O-])cc2)s1` are 7.97% (inactive) and 3.06%.

As for `CC(=O)Cc1cc(=O)c2c(C)cc(O)c(C3OC(CO)C(O)C(O)C3O)c2o1` (centres undefined), the “lipid storage change, negative = inhibition” value is -1.85% (inactive) and the cell number change was -1.27%. Regarding `COc1ccc(OC)c(NC(=O)COC(=O)c2c(C)noc2C)c1`, the Potency is 4.61 µM (active) and the cell number change was -7.27%.

Turning to `O=C(O)CCCC(=O)Nc1ccc(N=Nc2ccccc2)cc1`, the “lipid storage change, negative = inhibition” value is 0.135% (inactive) and the cell number change is 17%. For `O=C(NC(=S)NNC(=O)c1ccco1)c1ccc(F)cc1`, the Potency was 18.4 µM (active) and the cell number change is 4.58%. Consider `CN1CCN(C2CCN(Cc3ccc(O)c4ncccc34)CC2)CC1`, for which the “lipid storage change, negative = inhibition” value was 9.86% (inactive) and the cell number change was 8.98%. Consider `c1ccc(-c2csc3ncnc(NCCN4CCOCC4)c23)cc1`, for which the “lipid storage change, negative = inhibition” value is -15.7% (inactive) and the cell number change turned out to be -69.5%. Consider `COc1ccc(/C=C(\C#N)C(=O)c2c(C)[nH]c3ccccc23)cc1OC`, for which the molecule was classed as inactive. Turning to `NC1=NC(=O)C(CC(=O)c2ccc(Cl)cc2)S1` (centres undefined), the “lipid storage change, negative = inhibition” value is 3.54% (inactive) and the cell number change was -1.82%. `Cc1ccc[n+](CC(=O)c2ccc(Br)cc2)c1`: the Potency was 11.6 µM (active) and the cell number change turned out to be 14.7%.

As for `CCCc1c(C(=O)N/N=C(/C)c2ccncc2)nnn1-c1nonc1N`, the “lipid storage change, negative = inhibition” value is 3.04% (inactive) and the cell number change was found to be 8.62%. As to `O=C(Nc1ccc(F)c(F)c1)c1ccc2c(c1)OCO2`, the “lipid storage change, negative = inhibition” value is -1.25% (inactive) and the cell number change is -8.99%. Consider `Cc1ccc(C)c(NC(=O)c2ccc[n+](Cc3ccc([N+](=O)[O-])cc3)c2)c1`, for which the “lipid storage change, negative = inhibition” value was -3.16% (inactive) and the cell number change came out at 11.2%. For the molecule `CNc1ccccc1C(C)(C)c1cc(-c2cccc(Br)c2)no1`, the Potency was 1.46 µM (active) and the cell number change was -5.11%. Consider `CCc1nc(SCC(=O)NCc2ccco2)c2c(=O)n(C)c(=O)n(C)c2n1`, for which the result was inactive. In the case of `CCOc1cc(/C=C2\SC(=N)N(c3nonc3N)C2=O)ccc1OCC(N)=O`, the “lipid storage change, negative = inhibition” value was -17.3% (inactive) and the cell number change is 1.49%. On to `Cc1ccc(N2CCN(/N=C/c3ccccc3)CC2)cc1`, for which the “lipid storage change, negative = inhibition” value was -18.6% (inactive) and the cell number change worked out at -1.14%.

As to `COC(=O)C1=C(C)N(C)C(=O)NC1c1ccc(C)cc1` (centres undefined), the “lipid storage change, negative = inhibition” value was 3.69% (inactive) and the cell number change was found to be -10.6%. Consider `COC(=O)c1ccc(Cl)c(NC(=O)CN2CCOCC2)c1`, for which the molecule was called inactive and the cell number change is -12.2%. In the case of `COc1ccc(NC(=O)C2CCCN(S(=O)(=O)c3cccnc3)C2)c(OC)c1` (centres undefined), the “lipid storage change, negative = inhibition” value is -0.456% (inactive) and the cell number change was 12.4%. The corresponding values for `COC(=O)c1cccc(NC(=S)N2CCN(c3ccccc3F)CC2)c1` are 17.2% (inactive) and 12.8%. With `O=C(NN1CCOCC1)c1cccc(Cl)c1`, the “lipid storage change, negative = inhibition” value is -1.82% (inactive) and the cell number change was 14.2%. On to `CCOc1ccc(NC(=S)NC(=O)C2CCCC2)cc1`, for which the “lipid storage change, negative = inhibition” value is -6.34% (inactive). With `Cc1cc(C)c(C)c(S(=O)(=O)N[C@@H](C)C(=O)OCC(N)=O)c1C`, the result was inactive and the cell number change is -24.5%.

As to `CCCS(=O)(=O)c1nc(S(=O)(=O)c2ccc(C)cc2)c(N2CC(C)OC(C)C2)s1` (centres undefined), the Potency is 18.4 µM (active) and the cell number change was -24.5%. Turning to `Cc1ccnc(NC(=O)c2ccc(Br)s2)c1`, the “lipid storage change, negative = inhibition” value is 1.19% (inactive) and the cell number change was found to be 12.2%. On the same counts, the results for `CC1=C(C(=O)Nc2ccc(C)cc2)C(c2ccc(N(C)C)cc2)NC(=O)N1` (centres undefined) are 9.61% (inactive) and -1.82%. Turning to `CCOc1ccc2oc(C(=O)OCC(=O)NC3CCCCC3)c(C)c2c1`, the “lipid storage change, negative = inhibition” value is -2.63% (inactive) and the cell number change is -21.4%. Take `Cc1ccc(-n2c(C)cc(C(=O)COC(=O)c3ccc[nH]c3=O)c2C)cc1C`: the “lipid storage change, negative = inhibition” value is 1.49% (inactive) and the cell number change is -2.22%.

Consider `Cc1ccc(NC(=O)C2(N(C(=O)Cn3nnnc3N)c3ccc(C)cc3)CCCCC2)cc1`, for which the “lipid storage change, negative = inhibition” value was 20% (inactive) and the cell number change is -7.84%. As to `Cc1nnc2n(c1=O)C(CS(=O)(=O)c1ccc3ccccc3c1)CS2` (centres undefined), the “lipid storage change, negative = inhibition” value is 7.18% (inactive) and the cell number change was determined as 2.91%.

Turning to `O=C(COC(=O)Cn1cnc2ccccc21)NCc1ccc(F)cc1`, the “lipid storage change, negative = inhibition” value was 6.01% (inactive) and the cell number change is 21.3%. In the case of `COc1ccc(C(CCN(Cc2ccc(OC)c(OC)c2)C(C)=O)c2ccccc2)cc1` (centres undefined), the molecule was classed as inactive and the cell number change amounted to -3.52%. With `COc1ccc(CCNC(=O)COc2ccc(S(=O)(=O)NC(C)C)cc2Cl)cc1OC`, the “lipid storage change, negative = inhibition” value was -26% (inactive).

For `C=CCN1CC(=O)N2C(C)c3[nH]c4ccccc4c3C[C@H]2C1=O` (some centres undefined), the “lipid storage change, negative = inhibition” value was 8.32% (inactive) and the cell number change amounted to 1.11%. Take `O=C(Nc1cnccn1)Nc1cccc(Cl)c1Cl`: the “lipid storage change, negative = inhibition” value is -1.85% (inactive) and the cell number change was -0.957%. Turning to `COc1ccc(S(=O)(=O)NCC2CCCO2)cc1NC(=O)c1ccccc1F` (centres undefined), the Potency was 25.9 µM (active) and the cell number change amounted to -5.13%. As to `CC1(C)C2CCC1(CS(=O)(=O)Nc1ccccc1)C(=O)C2` (centres undefined), the “lipid storage change, negative = inhibition” value was -21.6% (inactive) and the cell number change amounted to -22.6%. For the molecule `CCOc1ccccc1N=C1SC(CC(=O)Nc2ccc(OC)cc2OC)C(=O)N1CCC1=CCCCC1` (centres undefined), the Potency is 25.9 µM (active) and the cell number change was found to be -18.8%. Take `Cc1nc(SCC(O)CCl)c([N+](=O)[O-])[nH]1` (centres undefined): the “lipid storage change, negative = inhibition” value was -0.122% (inactive) and the cell number change was found to be 21.1%. `O=C(CCl)Nc1c2c(nn1-c1ccccc1)CSC2`: the Potency is 20.6 µM (active) and the cell number change was -21.4%. As to `O=C(Nc1nc2ccccc2s1)c1ccc([N+](=O)[O-])o1`, the “lipid storage change, negative = inhibition” value was -7.57% (inactive) and the cell number change was 24.1%.

On to `COC(=O)c1sc(=S)n(-c2ccccc2)c1N`, for which the Potency was 11.6 µM (active). Turning to `Oc1ccc2ccccc2c1N=Nc1ccc(F)cc1`, the Potency is 5.8 µM (active) and the cell number change was -18.6%.
